According to PubChem BioAssay AID434970 (Sanford-Burnham Center for Chemical Genomics, 2010):
The campaign covered roughly 11,000 compounds. About 310 (2.8%) were called active. The sample holds actives, similar compounds and a random draw of the others, so the mix is not that of the screen. Rule as the data show it: active = activity change below about -85%; inactive = the rest.

What follows are molecules tested on intestinal alkaline phosphatase [Mus musculus] (assay: activators of mouse IAP, confirmation, biochemical, luminescence, single concentration (AID 434970)). Settings: purified mouse IAP, CDP-Star luminescence, 30 min, at 10 µM; activation factor: measured here: IAP activation factor, stronger effect = higher value; activity change, negative = activation: stronger effect = lower value.

| Compound | activation factor | activity change, negative = activation |
| --- | --- | --- |
| CCOc1ccc(NC(=O)CN(C)CC(=O)NC2CCCc3ccccc32)cc1OCC (stereo not drawn) | 1.1 | -9.8% (inactive) |
| CCn1c(=O)c(C(=O)NCCN2CCCCC2)c(O)c2ccccc21 | 0.851 | 14.8% (inactive) |
| CCc1nc2sc3c(c2c(=O)n1N)CCC3 | 0.913 | 8.65% (inactive) |
| C=CCc1cc(Cl)ccc1OC(=O)Nc1cccc(Cl)c1 | 2.05 | -105% (active) |
| Cc1cc(C)nc(SCC(=O)c2ccc([N+](=O)[O-])cc2)n1 | 0.867 | 13.3% (inactive) |
| CC[C@]12c3[nH]c4cc(-c5ccco5)ccc4c3CCN1C(=O)[C@@H](CC(=O)NC(C)(C)C)C[C@@H]2C(=O)N1CCN(C(=O)C2CC2)CC1 | 0.984 | 1.6% (inactive) |
| Cc1ccc(C)c(NC(=S)NC2CC3CCCC(C2)N3CC(C)C)c1 (stereo not drawn) | 1.24 | -23.9% (inactive) |
| COC(=O)c1sccc1NC(=O)c1cc(OC)cc(OC)c1 | 0.928 | 7.2% (inactive) |
| CC(C)N(C(=O)[C@H]1C[C@H](CC(=O)NCCc2ccccn2)C(=O)N2CCc3c([nH]c4cc(-c5ccco5)ccc34)[C@]12C)C(C)C | 1.14 | -14.4% (inactive) |
| CNC[C@H]1Oc2ccc(NC(=O)Nc3ccc(OC)cc3)cc2C(=O)N([C@@H](C)CO)C[C@H]1C | 2.23 | -123% (active) |
| C[C@H](CO)N1C[C@H](C)[C@H](CN(C)Cc2ccc(Oc3ccccc3)cc2)Oc2ccc(NC(=O)Nc3cccc4ccccc34)cc2CC1=O | 2.03 | -103% (active) |
| COc1ccc(S(=O)(=O)c2ccc(O)cc2)cc1 | 0.992 | 0.8% (inactive) |
| O=C(NCCCCc1ccccc1)Nc1cccc(F)c1 | 2.29 | -129% (active) |
| C[C@H]1CN([C@@H](C)CO)C(=O)c2cccc(NC(=O)Nc3ccc(C(F)(F)F)cc3)c2O[C@@H]1CN(C)S(=O)(=O)c1ccc(Cl)cc1 | 1.47 | -46.7% (inactive) |
| CSc1ccc(-c2nc(CSCC(=O)NCCCN3CCOCC3)c(C)o2)cc1 | 0.847 | 15.3% (inactive) |
| CCOC(=O)/C=C(\C)Nc1cc(C)nn1-c1ccccc1 | 1.04 | -4.05% (inactive) |
| O=C(c1ccc(S(=O)(=O)N2CCCCC2)cc1)N1CCCc2ccccc21 | 0.98 | 2.05% (inactive) |
| S=C(NCCN(C1CCCCC1)C1CCCC1)Nc1cccc(Cl)c1 | 1.69 | -68.5% (inactive) |
| O=C1OCCN1C(=O)[C@H]1[C@H](c2ccc([N+](=O)[O-])cc2)C(c2ccccc2)=NN1c1ccc(Br)cc1 | 0.908 | 9.2% (inactive) |
| Cc1ccc(C)c(CN2CCC(CNC(=O)Nc3ccc(Cl)cc3)CC2)c1 | 2.23 | -123% (active) |
| S=C(NCc1ccccc1)NCc1ccc(CNC(=S)NCc2ccccc2)cc1 | 1.39 | -39.4% (inactive) |
| COc1ccccc1NS(=O)(=O)c1cc(NC(=O)Nc2cccc(C)c2)ccc1N1CCCCC1 | 3.78 | -278% (active) |
| CCOc1ccc2nc(NC(=O)Nc3ccccc3)sc2c1 | 1.04 | -3.8% (inactive) |
| NCCCCCc1nnc(SCC(=O)c2ccc(Cl)cc2)o1 | 1.08 | -7.9% (inactive) |
| Cc1c(Cl)cccc1NC(=S)NCCC(c1ccccc1)c1ccccc1 | 4.75 | -375% (active) |
| Cc1cccc(NC(=S)NCCN(C2CCCCC2)C2CCCC2)c1 | 1.23 | -23.1% (inactive) |
| CC(/C=N/n1cnnc1)=C\c1ccccc1 | 1.02 | -1.9% (inactive) |

| Compound | activation factor | activity change, negative = activation |
| --- | --- | --- |
| O=C(NCCc1ccccc1)c1cc(-c2ccccc2)c(N2CCOCC2)s1 | 1.46 | -45.9% (inactive) |
| Cc1ccccc1N(CC(=O)N1CCN(c2ccccc2)CC1)S(C)(=O)=O | 0.932 | 6.8% (inactive) |
| CCOC(=O)C1=C(C)OC(N)=C(C#N)C1c1cc2cc(C)ccc2nc1N1CCCCC1 (stereo not drawn) | 1.02 | -1.65% (inactive) |
| CCN(CC)S(=O)(=O)c1ccc(NC(=O)CN(c2cccc(F)c2)S(C)(=O)=O)cc1 | 0.911 | 8.85% (inactive) |
| Cc1ccc(CNC(=O)c2ccc(NC(=O)CCS(=O)(=O)c3cccs3)cc2)cc1 | 0.978 | 2.15% (inactive) |
| O=C(Nc1cccc(Cl)c1)NC1CC2CCC1C2 (stereo not drawn) | 2.64 | -164% (active) |
| COc1ccc(C2CC(c3ccccc3Cl)=NN2c2ccc(S(N)(=O)=O)cc2)cc1 (stereo not drawn) | 2.18 | -118% (active) |
| O=C(Nc1cccc(C(F)(F)F)c1)NC1CCN(S(=O)(=O)c2ccc(F)cc2)CC1 | 1.81 | -81.5% (inactive) |
| O=C(Nc1ccc2nc(-c3ccc4nc[nH]c4c3)[nH]c2c1)c1cccs1 | 1.05 | -5.3% (inactive) |
| Cc1nn(C(C)C)c(C)c1CN1CCC(C(=O)Nc2cccc(-c3cccc(F)c3)c2)CC1 | 4.89 | -389% (active) |
| COc1cc2sc(-c3ccccc3OC)c(-c3ccc(OCCN4CCOCC4)cc3)c2cc1OC | 1 | -0.3% (inactive) |
| Cc1ccc(S(=O)(=O)Nc2ccc(O)c(Sc3ncn[nH]3)c2)cc1 | 0.349 | 65.1% (inactive) |
| CC(C)c1ccc(CN2CCC(C(=O)NCc3cccnc3)CC2)cc1 | 1.04 | -4.3% (inactive) |
| COc1ccc(C(=O)Nc2cccc(C(C)=O)c2)c(OC)c1OC | 0.951 | 4.95% (inactive) |
| O=C(CC1Sc2ccccc2NC1=O)OCC(=O)N1CCc2ccccc21 (stereo not drawn) | 1.11 | -10.6% (inactive) |
| Cc1nn(C)cc1CNC(=O)c1cccc(Br)c1 | 1.12 | -11.8% (inactive) |
| COc1cccc(N/C(C)=C/C(=O)c2ccc(Br)cc2)c1 | 1 | -0.05% (inactive) |
| O=C(NCC1CC1(Cl)Cl)Nc1ccc(Cl)c(Cl)c1 (stereo not drawn) | 2.53 | -153% (active) |
| COc1ccc(CN2CCC(n3nccc3NC(=O)CCCc3ccccc3)CC2)cc1C | 2.4 | -140% (active) |
| O=C(CCS(=O)(=O)c1cccc2nonc12)NC1CCCCCC1 | 1.11 | -10.6% (inactive) |
| COc1ccc(CCNC(=O)c2ccc(Cl)cc2Cl)cc1 | 1.19 | -18.9% (inactive) |
| COC(=O)c1c(N)n(CCCN2CCOCC2)c2nc3ccccc3nc12 | 0.983 | 1.65% (inactive) |
| Cc1[nH]c2ccccc2c1C(=O)COC(=O)C1CC(=O)N(Cc2ccco2)C1 (stereo not drawn) | 1.14 | -13.6% (inactive) |
| CC(C)CN(C(=O)COC(=O)Cn1cnc2ccccc2c1=O)C1CCS(=O)(=O)C1 (stereo not drawn) | 0.927 | 7.25% (inactive) |
| O=C(Nc1ccccc1)Nc1nc(-c2ccc(F)cc2)cs1 | 1.62 | -62.5% (inactive) |
| CCOC(=O)c1c(N)sc(C(N)=O)c1C | 1.01 | -0.6% (inactive) |
| COc1ccc(C(CCN2CCOCC2)c2c(OC)cc(OC)c3c(-c4ccccc4)cc(=O)oc23)cc1 (stereo not drawn) | 1.07 | -7.05% (inactive) |

| Compound | activation factor | activity change, negative = activation |
| --- | --- | --- |
| NS(=O)(=O)c1ccc(N2N=C(c3ccccc3)CC2c2ccccc2)cc1 (stereo not drawn) | 1.6 | -59.6% (inactive) |
| O=C(CCCOc1ccccc1)Nc1nncs1 | 1.02 | -1.6% (inactive) |
| CCOC(=O)C1=CN(Cc2ccco2)S(=O)(=O)NC1c1cccc(OC)c1 (stereo not drawn) | 0.986 | 1.35% (inactive) |
| O=C(Cc1ccccc1)NNC(=O)Nc1cccc(Cl)c1 | 0.911 | 8.85% (inactive) |
| CC(=O)c1ccc(NC(=O)Nc2ccc3c(c2)N(C)C(=O)CS3)cc1 | 1.28 | -28.4% (inactive) |
| COc1ccc2c(C)c(C(=O)O)oc2c1 | 0.933 | 6.65% (inactive) |
| COc1ccc(NC(=O)NC2CC3CCCC(C2)N3Cc2ccccc2)cc1 (stereo not drawn) | 2.71 | -171% (active) |
| CCOc1ccccc1C1N(c2ccc(F)cc2)C(=O)C2CCCN21 (stereo not drawn) | 0.988 | 1.2% (inactive) |
| CCOc1ccc(C2N(c3cc(C)on3)C(=O)C3CCCN32)cc1OC (stereo not drawn) | 1.05 | -5.3% (inactive) |
| CCOC(=O)c1ccc(N2CCN(c3ccccc3F)CC2)c(NC(=O)Nc2cccc(OC)c2)c1 | 4.62 | -362% (active) |
| Cc1ccc2[nH]c(=O)c(C(c3nnnn3CC3CCCO3)N3CCCc4ccccc43)cc2c1 (stereo not drawn) | 0.398 | 60.2% (inactive) |
| Cc1ccc(C(=O)NCC(=O)O)cc1S(=O)(=O)N1CCCCC1 | 0.994 | 0.55% (inactive) |
| NC(=O)c1c(NC(=O)CSc2nnc(-c3ccco3)n2-c2ccccc2)sc2c1CCC2 | 0.759 | 24.1% (inactive) |
| Cc1ccc(C(=O)O)cc1S(=O)(=O)N1CCSCC1 | 0.916 | 8.35% (inactive) |
| COCCn1c(Sc2ccccc2)nc2c1c(=O)[nH]c(=O)n2C | 1.07 | -6.95% (inactive) |
| C[C@H](CO)N1C[C@H](C)[C@@H](CN(C)C(=O)Nc2ccc3c(c2)OCO3)Oc2ccc(NC(=O)Nc3ccc4c(c3)OCO4)cc2C1=O | 1.75 | -74.9% (inactive) |
| CC(C)Oc1cccc(C(=O)Nc2ccc(N3CCN(S(C)(=O)=O)CC3)cc2)c1 | 1.1 | -10.2% (inactive) |
| Cc1cc(C)c2c(n1)nn1c(NCCOCCO)cc(C)nc21 | 0.968 | 3.25% (inactive) |
| Cc1noc(C)c1COC(=O)C1COc2ccccc2O1 (stereo not drawn) | 1.08 | -8.15% (inactive) |
| Cc1ccc(C(=O)NC(Cc2ccc(C(C)(C)C)cc2)C(=O)O)cc1 (stereo not drawn) | 1.03 | -3.5% (inactive) |
| CN(C)CCCNC(=O)C[C@H]1C[C@H](C(=O)N2CCCCC2)[C@@]2(CCc3ccccc3)c3[nH]c4cc(CCC(=O)N(C)C)ccc4c3CCN2C1=O | 1.1 | -10.1% (inactive) |
| COc1cccc(Cn2cnc3c(NS(=O)(=O)c4ccc(Cl)cc4Cl)c(C)c(C)cc32)c1 | 0.985 | 1.45% (inactive) |
| CCOc1ccccc1N(CC(=O)NC1CCCCC1)S(C)(=O)=O | 0.972 | 2.85% (inactive) |
| COc1cccc(NC(=O)CCN2CCN(c3ccccc3F)CC2)c1 | 1.09 | -8.65% (inactive) |
| CC[C@]12c3[nH]c4ccc(Cl)cc4c3CCN1C(=O)[C@@H](CC(=O)NCC13CC4CC(CC(C4)C1)C3)C[C@@H]2C(=O)N1CCN(C(=O)c2ccco2)CC1 | 1.1 | -9.55% (inactive) |
